Test results as given in the supplement of paper PMC10981050.
Values joined by “and” are separate entries in the source; they are usually repeats but may differ in a detail not shown here. Identical values can stand only once. Counter-ions that a name gives are not always drawn.

How the values were obtained:
Assay in all cases: cell viability relative to vehicle control; higher = less cytotoxic
Settings in all cases: 10 µM
K562 = test system: K562
Outline: (§1)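 Screening covered the Selleck bioactive, kinase and epigenetic probe libraries, less identity-inconsistent compounds, on CRISPR-edited mutant clones and isogenic wild-type clones of four leukaemia lines. Cells, at 2000 per well in 50 µL medium, received a single 10 µM acoustically dispensed dose. After 48 h the supernatant was removed and CellTiter-Glo luminescence was read. Viability was analysed in Genedata Screener as percent of the on-plate vehicle control.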

MARIMO = test system: MARIMO
Outline: as §1

MOLM14 = test system: MOLM14
Outline: as §1

OCI-AML2 = test system: OCI-AML2
Outline: as §1

SMILES	cell viability (K562; SRSF2 genotype: SRSF2 P95H/wt)	cell viability (K562; SRSF2 genotype: SRSF2 wt/wt)	cell viability (MARIMO; SRSF2 genotype: SRSF2 P95H/wt)	cell viability (MARIMO; SRSF2 genotype: SRSF2 wt/wt)	cell viability (MOLM14; SRSF2 genotype: SRSF2 P95H/wt)	cell viability (MOLM14; SRSF2 genotype: SRSF2 wt/wt)	cell viability (OCI-AML2; SRSF2 genotype: P95H/wt)	cell viability (OCI-AML2; SRSF2 genotype: wt/wt)
NC1(c2ccc(-c3nc4ccn5c(=O)[nH]nc5c4cc3-c3ccccc3)cc2)CCC1 [MK-2206 dihydrochloride]	38.7% and 32.2%	48.4%	51.4%	53.3%	14.7%	22.9%	5.42%	27.8%
CN(C)CCCC1(c2ccc(F)cc2)OCc2cc(C#N)ccc21 (stereo not drawn) [Citalopram HBr]	98.3% and 92.9%	92.5%	94.2%	108%	91.5%	101%	90.8%	97.9%
N=C1CCCN1Cc1[nH]c(=O)[nH]c(=O)c1Cl [Tipiracil hydrochloride]	101% and 109%	104%	109%	112%	110%	105%	102%	94.7%
COc1cc(-c2cc(-c3cccc(O)c3)cnc2N)cc(OC)c1OC	13.5% and 28.9%	15.6%	78.2%	72.5%	81.9%	83%	83.5%	83.1%
COc1cc(-c2oc3cc(O)cc(O)c3c(=O)c2O[C@@H]2O[C@H](CO[C@@H]3O[C@@H](C)[C@H](O)[C@@H](O)[C@H]3O)[C@@H](O)[C@H](O)[C@H]2O)ccc1O [Narcissoside]	108% and 102%	106%	102%	103%	107%	105%	103%	109%
COC(=O)N[C@H](C(=O)N[C@@H](Cc1ccccc1)[C@@H](O)CN(Cc1ccc(-c2ccccn2)cc1)NC(=O)[C@@H](NC(=O)OC)C(C)(C)C)C(C)(C)C [Atazanavir sulfate]	97.1% and 109%	102%	93.5%	118%	103%	104%	94.5%	97.3%
O=c1ccc2ccc(OCCCCN3CCN(c4cccc5sccc45)CC3)cc2[nH]1 [Brexpiprazole]	37.4% and 28.9%	60.1%	43.1%	39.2%	33%	23.4%	15.4%	21.6%
COc1ccc2c(c1O)-c1c(O)c(OC)cc3c1[C@H](C2)[N+](C)(C)CC3 [Magnoflorinechloride]	99.2% and 99.7%	98.2%	99.4%	103%	103%	102%	93.8%	98.7%
O=C1NC(=O)C(c2cnc3ccccn23)=C1c1cn2c3c(cc(F)cc13)CN(C(=O)N1CCCCC1)CC2	56.1% and 43.4%	71.5%	94.4%	103%	86.8%	79.5%	118%	119%
NC(=O)c1[nH]cnc1N [4-Amino-5-imidazolecarboxamide]	101% and 104%	105%	101%	107%	99.1%	108%	97.3%	108%
C=C(c1ccc(C(=O)O)cc1)c1cc2c(cc1C)C(C)(C)CCC2(C)C [Bexarotene]	84.9% and 95.7%	87.6%	85.7%	106%	89.4%	103%	33.3%	63.5%
COc1ccc(-n2nc(C(N)=O)c3c2C(=O)N(c2ccc(N4CCCCC4=O)cc2)CC3)cc1 [Apixaban]	99.3% and 102%	103%	97.9%	112%	107%	105%	98%	96.7%
Cc1nc2n(c(=O)c1CCN1CCC(c3noc4cc(F)ccc34)CC1)CCCC2 [Risperidone (Risperdal)]	93.6% and 101%	93.5%	94%	99.2%	100%	98.2%	98.8%	99%
COc1ccc(-c2cc(=O)c3c(OC)c(OC)c(OC)c(OC)c3o2)cc1 [Tangeretin (Tangeritin)]	95.5% and 98.4%	103%	91.7%	90.8%	96%	102%	82.9%	88.1%
CC(C)OC(=O)C1=CN(C(=O)c2ccc(F)c(F)c2)CC(C)(C)c2c1[nH]c1ccccc21 [Turofexorate Isopropyl (XL335)]	100% and 97.7%	103%	96.7%	102%	97%	98.5%	92.7%	96.7%
CCCCCCC=CCCCCCCCc1cccc(O)c1C(=O)O [Ginkgolic Acid]	103% and 101%	104%	108%	110%	109%	107%	100%	106%
O=C[C@H](O)[C@@H](O)[C@H](O[C@H]1O[C@H](CO)[C@@H](O[C@H]2O[C@H](CO)[C@@H](O[C@H]3O[C@H](CO)[C@@H](O[C@H]4O[C@H](CO)[C@@H](O)[C@H](O)[C@H]4O)[C@H](O)[C@H]3O)[C@H](O)[C@H]2O)[C@H](O)[C@H]1O)[C@H](O)CO [Maltopentaose]	101%	103%	97.8%	105%	104%	106%	109%	110%
COC(=O)c1ccc(O)cc1 [Methyl 4-hydroxybenzoate]	93% and 82.6%	88.2%	90.5%	94.1%	91.9%	95.5%	91.2%	90.5%
OCCn1cc(-c2cnc3nnn(Cc4ccc5ncccc5c4)c3n2)cn1	96.9% and 99.3%	104%	105%	102%	99.4%	100%	97.9%	97.9%
C[N+](C)(C)C[C@H](O)CC(=O)[O-] [L-carnitine (Levocarnitine)]	103% and 99.6%	99.8%	99.1%	105%	95.1%	103%	90.9%	110%
O=c1[nH]c(=O)n([C@H]2C[C@H](O)[C@@H](CO)O2)cc1F [Floxuridine]	54.2% and 46.3%	30.1%	86.5%	96.5%	48%	14.9%	30.9%	48.8%

SMILES	cell viability (K562; SRSF2 genotype: SRSF2 P95H/wt)	cell viability (K562; SRSF2 genotype: SRSF2 wt/wt)	cell viability (MARIMO; SRSF2 genotype: SRSF2 P95H/wt)	cell viability (MARIMO; SRSF2 genotype: SRSF2 wt/wt)	cell viability (MOLM14; SRSF2 genotype: SRSF2 P95H/wt)	cell viability (MOLM14; SRSF2 genotype: SRSF2 wt/wt)	cell viability (OCI-AML2; SRSF2 genotype: P95H/wt)	cell viability (OCI-AML2; SRSF2 genotype: wt/wt)
C=C(C)[C@@H]1CC[C@]2(C(=O)O[C@@H]3O[C@H](CO[C@@H]4O[C@H](CO)[C@@H](O[C@@H]5O[C@@H](C)[C@H](O)[C@@H](O)[C@H]5O)[C@H](O)[C@H]4O)[C@@H](O)[C@H](O)[C@H]3O)CC[C@]3(C)[C@H](CC[C@@H]4[C@@]5(C)CC[C@H](O[C@@H]6OC[C@H](O)[C@H](O)[C@H]6O[C@@H]6O[C@@H](C)[C@H](O)[C@@H](O)[C@H]6O)[C@@](C)(CO)[C@@H]5CC[C@]43C)[C@@H]12 [Anemoside B4]	93.9% and 103%	92%	96.1%	110%	96.9%	97.4%	93.2%	105%
CCS(=O)(=O)Nc1ccc2[nH]c(O)c(C(=Nc3ccc(CN4CCCCC4)cc3)c3ccccc3)c2c1 [Hesperadin]	19.5% and 24%	15.9%	5.46%	9.42%	0.94%	0.3%	5.95%	9.44%
COc1ccc(CCC(=O)N(c2nccc3ccccc23)[C@@H]2CCCNC2)cc1	91.8% and 90.5%	85.2%	79%	93.4%	80.5%	85.3%	91%	91.2%
O=C1C(=O)c2ccccc2C(O)=C1C1CCC(c2ccc(Cl)cc2)CC1 (stereo not drawn) [Atovaquone (Atavaquone)]	87.9% and 81.8%	79.7%	87.9%	95.8%	84.7%	88.7%	84.8%	90.1%
COc1cc2c(cc1OC)CC(=O)N(CCCN(C)C[C@H]1Cc3cc(OC)c(OC)cc31)CC2 [Ivabradine HCl (Procoralan)]	97.8% and 97.4%	93.7%	97.4%	109%	99.6%	106%	95.8%	107%
N=C(N)NC(=N)N1CCOCC1 [Moroxydine HCl]	99.7% and 100%	91.8%	97.6%	101%	95.8%	99.5%	98.1%	93.8%
O=C(CNc1ccc2ccccc2c1)N/N=C/c1cc(Br)c(O)c(Br)c1O	81.1% and 82.1%	72.8%	50.8%	65.4%	62.3%	51.7%	49.8%	58.5%
O=C(O)c1cc(/N=N/c2ccc(O)c(C(=O)O)c2)ccc1O [Olsalazine Sodium]	86.9% and 86%	81.6%	88.2%	92.2%	85.2%	88.4%	94.1%	90.1%
CN1CCCN(C(=O)c2cccc(-c3ccc(/C=C4/C(=O)Nc5ccc(Cl)cc54)o3)c2)CC1	0.32%	0.41%	0.26%	0.37%	0.32%	0.29%	0.21%	0.42%
Nc1c(Br)cc(Br)cc1CN[C@H]1CC[C@H](O)CC1 [Ambroxol]	97.6% and 99.3%	98.9%	96.2%	96.7%	101%	102%	104%	112%
CNc1ccc([N+](=O)[O-])c(Nc2ccc3[nH]ncc3c2)n1	59.1% and 76.9%	58.6%	50.4%	60%	18.1%	9.24%	18.9%	26.6%
O=C(C1CCCCC1)N1CC(=O)N2CCc3ccccc3C2C1 (stereo not drawn) [Praziquantel (Biltricide)]	105% and 101%	102%	109%	107%	111%	109%	115%	103%
CC(C)c1cnn2c(NCc3ccccc3-n3cccn3)nc(OC3CCCNC3)nc12 (stereo not drawn)	5.8% and 12.8%	9.75%	0.54%	0.75%	0.56%	0.56%	0.46%	1.89%
Clc1ccc(C(c2ccccc2Cl)C(Cl)Cl)cc1 (stereo not drawn) [Mitotane]	91.2% and 89.1%	87.6%	83%	106%	90.8%	84.8%	93.7%	107%
CCCCNc1cc(C(=O)O)cc(S(N)(=O)=O)c1Oc1ccccc1 [Bumetanide]	105% and 102%	102%	96.5%	108%	105%	101%	99.9%	110%
CC(C)(C)C(=O)Oc1ccc(S(=O)(=O)Nc2ccccc2C(=O)NCC(=O)O)cc1 [Sivelestat sodium tetrahydrate]	101% and 94.9%	102%	96.7%	102%	106%	100%	96.5%	99.2%
O=C(O)Cc1ccccc1Nc1c(Cl)cccc1Cl [Diclofenac Sodium]	94.9% and 97.8%	102%	103%	110%	108%	100%	91.1%	102%
Cc1cnc(C(=O)O)c[n+]1[O-] [Acipimox]	99.3% and 96.5%	97.6%	96.7%	100%	98.8%	101%	105%	104%
CCOC(=O)C1OC1C(=O)NC(CC(C)C)C(=O)NCCC(C)C (stereo not drawn)	103%	97.2%	96.3%	101%	88.7%	101%	98.5%	104%
CC1CCN(CC[C@H]2CCCN2S(=O)(=O)c2cccc(O)c2)CC1	101%	95%	97.8%	106%	96.5%	103%	92.9%	98.7%
